# Source: PubChem BioAssay
# The full list was thinned out, with hits kept by preference.
# Pf apPOL block: Pf-apPOL DNA polymerase inhibition | AID 1794808 | Recombinant Pf-apPOL, molecular beacon fluorescence, 1.5 h | inhibition, % at 10 µM | 210,000 tested, 0.25% active
# mHTT CaM bind: disrupts binding of mutant huntingtin to calmodulin. P42858. 190,000 tested, 3.6% active. inhibition, % at 15 µM. AlphaScreen His-mHTT/GST-CaM binding, luminescence. AID 1671202
# Numbers stand for hits; . = inactive; / = no result shown. Rule as the data show it: active = inhibition above about 50%; inactive = the rest.
SMILES,Pf apPOL block,mHTT CaM bind
O=C(c1ccc(F)cc1F)N1CCN(c2cc(N3CCOCC3)c(F)cc2[N+](=O)[O-])CC1,.,.
CCCCNC(=O)[C@@H]1CC=C[C@@H]2CCN(Cc3ccc(Cl)c(Cl)c3)C(=O)[C@@H]21,.,.
CCC1=NN(C(=O)c2ccc(I)cc2)C(O)(C(F)(F)F)C1 (centres undefined),.,.
CCCC1=NN(c2nc3ccccc3s2)C(=O)/C1=C/N(C)C,.,.
O=C(NC1CCCCC1)C(c1cc2c(cc1[N+](=O)[O-])OCO2)N1CCCC1 (centres undefined),.,.
O=C(c1ccc(F)cc1)N1CCc2nc(N3CCCC3)nc(N3CCCC3)c2C1,.,56
CCN1CCN(C(=O)C2COC3(CCC(C)CC3)N2C(=O)c2ccccc2F)CC1 (centres undefined),.,.
CCNC(=O)c1nc(N2CCCC2)c2c(C)scc2n1,.,.
CC(/C=C/c1ccc(F)cc1)=C\C(=O)O,.,.
CCOC(=O)C1CCc2sc(NC(=O)Cn3ccc4ccccc43)nc21 (centres undefined),.,.
COc1ccc(/C=C2\CC/C(=C\c3ccc(OC)c(OC)c3)C2=O)cc1OC,.,.
Cc1ccc2nc(Cl)cc(C)c2c1,/,.
O=C(c1ccco1)N1CCC(Cn2c(COc3ccccc3)nc3ccccc32)CC1,.,.
Cc1cn2c(=O)c(C(=O)Nc3ccc4c(c3)OCCO4)cnc2s1,.,.
COc1ccc(N=C2NC(=O)/C(=C\c3ccco3)S2)cc1,.,.
O=C(Nc1nc2c(s1)CN(C(=O)COc1ccccc1)CC2)c1cnccn1,.,.
CC(C)c1ccc(CN2CC(C(=O)Nc3ccccc3)CC2=O)cc1 (centres undefined),.,.
O=C(NCCCN1CCCCC1)C1CCCN(c2ncc(-c3cccc(F)c3)cn2)C1 (centres undefined),.,.
CC(C)(C)CC(C)(C)N=C1Nc2ccccc2N[C@]12C[C@H]1CCCC(=O)N3CC[C@@H](C2)[C@@H]13,.,.
COc1cc2c(cc1OC)C(C(=O)NCCN1CCOCC1)C(c1cccnc1)N(C)C2=O (centres undefined),.,.
CC(C)c1n[nH]c(C2CCCN2C(=O)Cc2c[nH]c3ccccc23)n1 (centres undefined),.,.
COc1ccc(/C=C(\C#N)c2nc(-c3cccs3)cs2)cc1OC,.,.
CCOc1cc(/C=C(\C#N)c2nc3ccc(C)cc3[nH]2)cc(Cl)c1O,.,84
O=C1CCN(CCc2ccccc2)CCN1[C@H](COc1ccccc1)c1ccccc1,.,100
Cn1c(Cl)cnc1C1CC(c2cc(Cl)ccc2O)=NN1 (centres undefined),.,67
SMILES,Pf apPOL block,mHTT CaM bind
COCCN=C1Nc2ccccc2NC12CCCN(C(=O)Cc1ccc(Cl)cc1)C2 (centres undefined),.,100
CCOc1cc(-c2ccc(O)c(O)c2)cc(=O)c2c(C)oc(C)c12,.,.
Cc1noc(C)c1C1CCCN1C(=O)c1cc(-c2ccc(Cl)cc2)on1 (centres undefined),.,.
O=C(Oc1ccc2c(c1)OC(=Cc1ccccc1Br)C2=O)c1ccco1,.,50
CN(C)c1ncncc1N1CCC(C(=O)N2CCN(c3cccc(Cl)c3)CC2)CC1,.,74
CN(Cc1ccccc1)c1cc2c(c3c1ccn3C)C1CCC2C1 (centres undefined),.,71
COc1cc(Br)c(/C=C(\C#N)c2nc3ccccc3[nH]2)cc1OC,.,53
COc1cc(/C=C/c2ccc3cccc(O)c3n2)c(Br)cc1O,.,.
CCCC(C(=O)O)N1C(=O)C(=CC=Cc2ccco2)SC1=S (centres undefined),92,84
O=C(Nc1ccc(F)cc1)N1CCC2(CC1)Nc1cc(F)ccc1-n1cccc12,.,.
CC(C)CC(C(=O)N1CCOCC1)N1C(=O)c2cc(Cl)c(Cl)cc2C1=O (centres undefined),.,.
CCn1nc(-c2ccccn2)nc2c(=O)n(C)c(=O)nc1-2,.,84
COC(=O)[C@@H]1C[C@@H](O)CN1,/,.
CC(C)NC(=O)c1ccccc1NC(=O)CN(c1ccccc1F)S(=O)(=O)c1ccccc1,92,.
COc1cc(/C=C(\C#N)c2nc3ccccc3[nH]2)cc(OC)c1OC,.,.
COc1cc(OC)c(OC)cc1CN1CCN(c2ccccc2OC)CC1,.,.
Cc1ccc2ncc(C#N)c(N3CCC(C(=O)Nc4ccccc4)CC3)c2c1,.,.
Cc1ccc(S(=O)(=O)N2CCN(Cc3cccc([N+](=O)[O-])c3)CC2)cc1,.,.
CC(C)(C)C1CCc2onc(C(=O)Nc3cc(Cl)ccc3O)c2C1 (centres undefined),.,61.4
Cc1ccc(NC(=O)Nc2ccc3nnc(C(C)C)n3c2)cc1Cl,.,.
Cc1ccc2nc(NC(=O)CSc3ccc(NC(=O)C4CC4)nn3)sc2c1,.,.
O=C(O)c1ccc(CN2CCOCC2)cc1,.,.
Cc1cccc(CNC(=O)c2nn(C)c3c2CN(C(=O)c2cccc(Cl)c2)CC3)c1,.,76
O=C1C(Nc2ccc(Br)cc2)=C(n2nnc3ccccc32)C(=O)c2ccccc21,.,.
